Values without a mark were called inactive. Results filed as inconclusive are left out. A call without a number means that no potency is given here. Activity calls are given as the source filed them. Unless noted, calls follow the shape of the dose curve; as a rule, active = well fitted curve in the direction sought with a large enough effect; inconclusive = small, poorly fitted or top-dose-only effect, or another doubt; inactive = no such curve, though single readings can be large; an effect the other way counts as inactive or inconclusive.
Tests used:
[1] = Cell Viability - Jurkat (AID 426;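 active = dose-dependent loss of cell ATP signal giving a full or clear fitted curve, ranked by lower potency value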;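 also: potency is read from the fitted curve at half-maximal effect; cells exposed to compound for 40 hours at 37 °C before ATP read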); conditions: qHTS
Procedure, shortened: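 Cytotoxicity taken as drop in cellular ATP (CellTiter-Glo luminescence, 20 min room temperature) after 40 hr, 37C treatment of 5000 Jurkat Clone E6-1 cells per well; concentration-response fitted with Hill equation for AC50.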

[2] = Cell Viability - Hek293 (AID 427;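 active = compounds whose dose-response curve shows a full or clear partial loss of cell viability, called from curve shape rather than a numeric limit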;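 also: potency is read from the fitted curve at half-maximal effect; cells exposed to compound for 40 hours at 37 °C before reading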); conditions: qHTS
Procedure, shortened: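 AC50 values derive from Hill-modelled concentration-response of ATP-based luminescence, normalized between DMSO-only and 100 uM tamoxifen controls. Cells were exposed in complete culture medium for 40 hr at 37 °C before detection.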

[3] = Cell Viability - HepG2 (AID 433; calls by dose curve;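 also: potency is read from the fitted curve at half-maximal effect; potency for ATP loss meaning cytotoxicity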); conditions: qHTS
Procedure, shortened: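 Cytotoxicity is scored as loss of intracellular ATP in HepG2 cells exposed to compounds for 40 h. Concentration-response curves, normalized to DMSO and 100 uM tamoxifen, give AC50 values.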

[4] = Cell Viability - H-4-II-E (AID 543); also: nearly all actives have a fitted effect of over 35% in size; also: potency is read from the fitted curve at half-maximal effect
Procedure, shortened: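 CellTiter-Glo luminescence (intracellular ATP) measured after 40 h compound exposure at 37 °C in H-4-II-E rat hepatoma cells seeded at 1500/well. Values are AC50s fitted with the standard Hill equation.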

[5] = Cellular Toxicity (caspase-3) Jurkat (AID 655); conditions: Jurkat caspase-3 activation, luminescence; caspase-3 activation: at 92.2 µM (top of the series), DMSO = 0%, tamoxifen = 100%;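 also: cells exposed to compound for 16 h at 37 °C before reading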
Procedure, shortened: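 Caspase 3/7 activation is scored as increased luminescence in Jurkat cells cultured with compound for 16 hours in complete medium. AC50 values come from Hill fits of qHTS concentration-response data normalized to DMSO and 100 uM tamoxifen controls.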

[6] = Cellular Toxicity (caspase-3) SHSY5Y (AID 657);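 also: cells exposed to compound for 16 hours at 37 °C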
Procedure, shortened: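 Cells plated and incubated 5 h at 37 °C, dosed over a concentration range, incubated 16 h, then given Caspase-Glo 3/7 reagent for 1 h at room temperature before luminescence reading. Staurosporine (10 uM) defined full stimulation.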

[7] = Cellular Toxicity (caspase-3) BJ (AID 658); conditions: Potency: caspase-3 activation
Procedure, shortened: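 Plated BJ cells (1000/well) rested 5 hr, received compound for 16 hr at 37 °C, then Caspase-Glo 3/7 reagent for 1 hr at room temperature before luminescence reading.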

[8] = Cellular Toxicity (caspase-3) MRC-5 (AID 659)
Procedure, shortened: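 Apoptosis readout in MRC-5 cells: luciferase light generated after caspase 3/7 cleaves a peptide-aminoluciferin substrate, measured post 16 hr compound incubation at 37 °C.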

[9] = Cellular Toxicity (caspase-3) SK-N-SH (AID 661); conditions: SK-N-SH caspase-3 activation, qHTS; caspase-3 activation: at 91.7 µM (top of the series), DMSO as zero, staurosporine as full; also: potency is read from the fitted curve at half-maximal effect
Procedure, shortened: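 Caspase 3/7 activation was read by luminogenic substrate cleavage after 16 hour treatment of SK-N-SH cells. Signal was scaled between DMSO and 10 uM staurosporine, and concentration-response data were fitted with the Hill equation for AC50.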

[10] = Cellular Toxicity (caspase-3) H-4-II-E (AID 663); conditions: H-4-II-E rat hepatoma; Potency: caspase-3 activation; caspase-3 activation: at 92.2 µM (top of the series), scaled: DMSO 0%, 100 µM tamoxifen 100%
Procedure, shortened: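 Caspase 3/7 activation measured in H-4-II-E cells in complete culture medium after 16 hr treatment at 37 °C, using luciferase-coupled substrate readout; AC50 values come from Hill-equation fits of normalized concentration-response data.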

[11] = Cellular Toxicity (caspase-3) Hek293 (AID 664); conditions: HEK293 caspase-3 activation, DMSO = 0%, 100 µM tamoxifen = 100%; at 92.2 µM (top of the series);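 also: cells exposed to compound for 16 h at 37 °C before readout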
Procedure, shortened: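 Concentration-response qHTS: caspase 3/7 activation measured by luminescent aminoluciferin substrate cleavage after 16 h compound exposure of Hek 293 cells. AC50 from Hill equation, with DMSO as basal and 100 uM tamoxifen as 100%.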

[12] = Cellular Toxicity (caspase-3) NIH 3T3 (AID 666);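 also: caspase signal read after 16 h compound exposure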
Procedure, shortened: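 Caspase-Glo 3/7 luminescence reported caspase activation in 1000 NIH 3T3 cells/well after 16 h compound exposure at 37 C. DMSO set basal and 100 uM tamoxifen set 100% stimulation; concentration-response modeled with the Hill equation for AC50.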

[13] = MultiTox-Fluor Cytotoxicity Assay - LYMP1-001 - Dead Cells (AID 946); also: potency is read from the fitted curve at half-maximal effect
Procedure, shortened: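 In this qHTS, 15 uM tetraoctylammonium bromide defined 100% and DMSO defined basal activity. Lymphoblastoid cells (LYMP1-001, 2500 per well) received compound for 16 hr at 37 C before a fluorogenic dead-cell substrate readout at 485/520 nm.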

[14] = Cell Viability - LYMP1-003 - Assay at 24 hr (AID 963); also: potency is read from the fitted curve at half-maximal effect
Procedure, shortened: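 Concentration-response qHTS: ATP loss measured by CellTiter-Glo luminescence after 24 h compound exposure at 37 C. Cells were LYMP1-003 human lymphoblastoid, 2500 per well. AC50 derived via standard Hill equation modeling.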

[15] = Cell Viability - LYMP2-003 (AID 965);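 also: cells exposed to compounds for 24 h before reading; nearly all actives have a fitted effect of over 50% in size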; also: potency is read from the fitted curve at half-maximal effect
Procedure, shortened: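 Acute cytotoxicity is scored as a concentration-dependent drop in intracellular ATP, measured by luciferase luminescence in human lymphoblastoid cells treated for 24 hours at 37 C. AC50 values derive from Hill-equation modelling.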

[16] = Cell Viability - LYMP2-007 (AID 979);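 also: cells exposed to compound for 24 h before reading; nearly all actives have a fitted effect of over 60% in size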; also: potency is read from the fitted curve at half-maximal effect
Procedure, shortened: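 AC50 values come from Hill-equation fits of luminescent intracellular ATP (CellTiter-Glo, 30 min, room temperature) following 24 h compound exposure at 37 C. Cells: LYMP2-007 lymphoblastoid line, 2500 per well, in complete culture medium.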

[17] = Cell Viability - LYMP1-002 - Assay at 24 hr (AID 993); also: potency is read from the fitted curve at half-maximal effect
Procedure, shortened: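 qHTS cytotoxicity at 24 h: CellTiter-Glo ATP luminescence in lymphoblastoid line LYMP1-002 incubated with compound at 37 °C. Concentration-response modeled with the Hill equation for AC50; tetraoctylammonium bromide served as positive control.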

[18] = Cell Viability - NIH 3T3 (AID 541); conditions: NIH 3T3 cell viability, qHTS; activity change, negative = cytotoxicity: at 92.2 µM (top of the series); also: nearly all actives have a fitted effect of over 25% in size; also: potency is read from the fitted curve at half-maximal effect
Procedure, shortened: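 Intracellular ATP (CellTiter-Glo luminescence, 20 min at room temperature) measured after 40 hr compound exposure at 37 °C of 1000 NIH 3T3 mouse fibroblasts/well in complete medium; AC50 derived by Hill-equation modelling of qHTS concentration-response curves.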

[19] = molecular target: Voltage-gated inwardly rectifying potassium channel KCNH2 (Homo sapiens) (UniProt Q12809); experiment: qHTS Assay for Small Molecule Inhibitors of the Human hERG Channel Activity (AID 588834);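 also: lower thallium flux fluorescence means stronger hERG block; nearly all actives have a fitted effect of over 50% in size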; also: potency is read from the fitted curve at half-maximal effect
Voltage-gated inwardly rectifying potassium channel KCNH2 (Homo sapiens), sequence (Q12809 whole entry, looked up): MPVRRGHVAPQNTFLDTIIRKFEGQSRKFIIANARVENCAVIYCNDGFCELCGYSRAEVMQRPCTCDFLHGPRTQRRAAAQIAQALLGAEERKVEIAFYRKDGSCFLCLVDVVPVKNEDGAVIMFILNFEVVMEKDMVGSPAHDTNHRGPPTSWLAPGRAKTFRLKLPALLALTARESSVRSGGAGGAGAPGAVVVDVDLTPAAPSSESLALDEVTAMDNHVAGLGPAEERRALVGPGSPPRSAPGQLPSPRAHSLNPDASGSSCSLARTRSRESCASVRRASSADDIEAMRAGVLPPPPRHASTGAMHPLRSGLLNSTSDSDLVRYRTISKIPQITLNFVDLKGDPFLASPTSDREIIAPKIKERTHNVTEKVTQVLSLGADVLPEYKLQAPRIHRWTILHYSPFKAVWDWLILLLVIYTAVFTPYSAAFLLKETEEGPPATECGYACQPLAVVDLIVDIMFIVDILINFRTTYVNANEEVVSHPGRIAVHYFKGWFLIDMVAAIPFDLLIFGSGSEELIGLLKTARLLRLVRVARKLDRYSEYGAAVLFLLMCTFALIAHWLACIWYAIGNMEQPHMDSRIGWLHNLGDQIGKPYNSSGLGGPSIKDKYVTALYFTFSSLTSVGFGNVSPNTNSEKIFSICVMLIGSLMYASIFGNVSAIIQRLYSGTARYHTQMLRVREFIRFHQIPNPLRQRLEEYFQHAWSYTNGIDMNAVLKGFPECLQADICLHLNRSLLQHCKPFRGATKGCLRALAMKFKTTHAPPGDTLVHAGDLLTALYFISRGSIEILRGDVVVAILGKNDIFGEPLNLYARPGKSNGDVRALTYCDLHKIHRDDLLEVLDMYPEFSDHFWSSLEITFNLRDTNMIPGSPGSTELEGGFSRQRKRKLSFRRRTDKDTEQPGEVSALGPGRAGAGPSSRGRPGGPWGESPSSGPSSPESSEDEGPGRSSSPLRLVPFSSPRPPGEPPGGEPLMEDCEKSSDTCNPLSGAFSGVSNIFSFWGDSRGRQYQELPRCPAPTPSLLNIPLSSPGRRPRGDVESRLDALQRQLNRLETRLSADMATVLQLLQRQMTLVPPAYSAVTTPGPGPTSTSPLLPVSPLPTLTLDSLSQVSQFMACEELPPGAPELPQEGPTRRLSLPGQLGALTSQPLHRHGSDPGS
Procedure, shortened: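 Cells were infected with hERG-BacMam virus for 4 hrs at room temperature, grown overnight, then seeded at 2000/well. After dye loading and roughly 10 min compound treatment, thallium influx was triggered and fluorescence recorded.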

[20] = molecular target: Mitogen-activated protein kinase 10 (Mus musculus) (UniProt Q61831); experiment: JNK3 AlphaScreen Assay (AID 530; active = well fitted curve in either direction with a large enough effect, not every such curve was filed as active;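 also: kinase came from lysate of stimulated human HepG2 cells; signal reports phosphorylation of biotinylated GST-cJun 1-79 at Ser73 with 10 µM ATP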)
Procedure, shortened: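 Phosphorylation of biotinylated GST-cJun(1-79) at Ser73 is measured by AlphaScreen proximity luminescence. Enzyme is JNK3 in HepG2 lysates activated with interleukin-1beta and tumor necrosis factor alpha; ATP is 10 uM final.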

CN(C)c1ccc(C2(c3ccc(N(C)C)cc3)OC(=O)c3cc(N(C)C)ccc32)cc1
Potency [1]: > 92 µM | Potency [2]: > 92 µM | Potency [3]: > 92 µM | Potency [4]: inactive | Potency [5]: inactive | Potency [6]: inactive | Potency [7]: inactive | outcome [8]: inactive | caspase-3 activation [9]: -0.0609% | caspase-3 activation [10]: 0.305% | caspase-3 activation [11]: -1.05% | Potency [12]: inactive | Potency [13]: inactive | Potency [14]: inactive | Potency [15]: inactive | Potency [16]: inactive | Potency [17]: inactive

Cc1cc(Nc2ccc(O)cc2)ccc1N
Potency [1]: 7.82 µM (active) | Potency [2]: 52.8 µM (active) | activity change, negative = cytotoxicity [18]: -158% (active) | Potency [4]: 39.8 µM (active) | Potency [6]: inactive | Potency [7]: inactive | outcome [8]: inactive | caspase-3 activation [9]: 12.7% | caspase-3 activation [10]: 20.7% | caspase-3 activation [11]: -8.9% | Potency [13]: inactive | Potency [14]: inactive | Potency [15]: 50.1 µM (active) | Potency [16]: 31.6 µM (active) | Potency [17]: inactive | Potency [19]: inactive

c1cc(OCC2CO2)cc(OCC2CO2)c1 (configuration not stated)
Potency [1]: 41.9 µM (active) | Potency [2]: 32.9 µM (active) | activity change, negative = cytotoxicity [18]: -149% (active) | Potency [4]: 39.8 µM (active) | Potency [9]: 12.6 µM (active) | caspase-3 activation [11]: 8.84% | Potency [14]: inactive | Potency [17]: inactive | Potency [19]: inactive

O=C(OCC(COC(=O)c1ccccc1)(COC(=O)c1ccccc1)COC(=O)c1ccccc1)c1ccccc1
Potency [1]: > 92 µM | Potency [2]: > 92 µM | Potency [3]: > 92 µM | Potency [20]: inactive | Potency [18]: inactive | Potency [4]: inactive | Potency [5]: inactive | Potency [6]: inactive | Potency [7]: inactive | outcome [8]: inactive | caspase-3 activation [9]: -0.121% | caspase-3 activation [10]: -0.12% | caspase-3 activation [11]: 2.36% | Potency [12]: inactive | Potency [13]: inactive | Potency [14]: inactive | Potency [15]: inactive | Potency [16]: inactive | Potency [17]: inactive | Potency [19]: inactive

c1ccc2c(c1)ccc1cc3c(ccc4ccccc43)cc12
Potency [1]: > 92 µM | Potency [2]: > 92 µM | Potency [3]: > 92 µM | Potency [18]: inactive | Potency [4]: inactive | Potency [5]: inactive | Potency [6]: inactive | Potency [7]: inactive | outcome [8]: inactive | caspase-3 activation [9]: -0.556% | caspase-3 activation [10]: -1.53% | caspase-3 activation [11]: -3.42% | Potency [12]: inactive | Potency [13]: inactive | Potency [14]: inactive | Potency [15]: inactive | Potency [16]: inactive | Potency [17]: inactive | Potency [19]: inactive

CCC(C)Nc1ccc(NC(C)CC)cc1 (configuration not stated)
Potency [1]: 3.09 µM (active) | Potency [2]: 19.3 µM (active) | Potency [3]: 13.5 µM (active) | Potency [18]: 5.01 µM (active) | Potency [4]: 6.31 µM (active) | Potency [5]: inactive | Potency [6]: inactive | Potency [7]: inactive | outcome [8]: inactive | caspase-3 activation [9]: -5.96% | caspase-3 activation [10]: -5.35% | caspase-3 activation [11]: -12.1% | Potency [14]: 12.6 µM (active) | Potency [15]: 10 µM (active) | Potency [16]: 5.01 µM (active) | Potency [17]: 15.8 µM (active) | Potency [19]: 14.1 µM (active)

CC(=O)Nc1ccc(C(=O)CCl)cc1
Potency [1]: 2.44 µM (active) | Potency [2]: 37.9 µM (active) | Potency [3]: 40.3 µM (active) | Potency [20]: inactive | Potency [18]: 2 µM (active) | Potency [4]: 10 µM (active) | Potency [5]: inactive | Potency [6]: inactive | Potency [7]: inactive | outcome [8]: inactive | caspase-3 activation [9]: -5.98% | Potency [12]: inactive | Potency [13]: 25.1 µM (active) | Potency [14]: 39.8 µM (active) | Potency [15]: 6.31 µM (active) | Potency [16]: 6.31 µM (active) | Potency [17]: 25.1 µM (active)

COC(=O)[C@@H](NC(=O)c1cc(-c2ccccc2)nc2ccccc12)c1ccccc1
Potency [20]: inactive

C[C@H](N)C1CCC(C(=O)Nc2ccncc2)CC1 (some centres not stated)
Potency [20]: inactive

— PubChem BioAssay (NCATS)
